Source: PubChem
KB-V1 MDR tox – kills drug-selected multidrug resistant KB-V1 cells; Potency, µM (doses to about 46.1 µM), actives largely listed as cytotoxic; KB-V1 MDR cells viability, CellTiter-Glo, 72 h; 400,000 tested, 3.4% active; also: nearly all actives have a fitted effect of over 60% in size
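Cytotoxicity toward P-gp-expressing KB-V1 cells was determined as loss of CellTiter-Glo luminescence after 72 h at 37 degrees C. Compounds were tested in quantitative HTS format across a concentration range, with curves fitted to normalized data.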
KB-3-1 tox – KB-3-1 parental cell cytotoxicity. AID 1347075. KB-3-1 viability, CellTiter-Glo ATP luminescence, 72 h. Potency, µM (titrated, usually from 46.1 µM), actives largely listed as cytotoxic. 400,000 tested, 1.4% active; also: nearly all actives have a fitted effect of over 60% in size
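Cells are dispensed, compounds pinned in, plates held at 37 °C for 72 h, then CellTiter-Glo is added and luminescence read after 10 minutes. Cell line: parental KB-3-1 in phenol-red-free DMEM, 10% FBS.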
VP16 counter – inhibits Gal4-VP16 luciferase reporter, ROR gamma counter-screen | 310,000 tested, 3.5% active | AID 2546 | Potency, µM (top dose mostly 53.6 µM), actives largely listed as inhibitors | Drosophila S2 Gal4-VP16 UAS-luciferase, luminescence, 20 h;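 also: Gal4-VP16 expression switched on by copper sulfate through the metallothionein promoter; nearly all actives have a fitted effect of over 50% in size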
RORgamma inh – inhibitors of mouse ROR gamma transcriptional activity. Potency, µM (top dose mostly 53.6 µM), most hits filed as inhibitors. 310,000 tested, 5.4% active. Drosophila S2 Gal4-RORgamma UAS-luciferase reporter, 20 h. P51450; also: nearly all actives have a fitted effect of over 60% in size
Target sequence (P51450 whole entry, looked up, the tested form may be a part): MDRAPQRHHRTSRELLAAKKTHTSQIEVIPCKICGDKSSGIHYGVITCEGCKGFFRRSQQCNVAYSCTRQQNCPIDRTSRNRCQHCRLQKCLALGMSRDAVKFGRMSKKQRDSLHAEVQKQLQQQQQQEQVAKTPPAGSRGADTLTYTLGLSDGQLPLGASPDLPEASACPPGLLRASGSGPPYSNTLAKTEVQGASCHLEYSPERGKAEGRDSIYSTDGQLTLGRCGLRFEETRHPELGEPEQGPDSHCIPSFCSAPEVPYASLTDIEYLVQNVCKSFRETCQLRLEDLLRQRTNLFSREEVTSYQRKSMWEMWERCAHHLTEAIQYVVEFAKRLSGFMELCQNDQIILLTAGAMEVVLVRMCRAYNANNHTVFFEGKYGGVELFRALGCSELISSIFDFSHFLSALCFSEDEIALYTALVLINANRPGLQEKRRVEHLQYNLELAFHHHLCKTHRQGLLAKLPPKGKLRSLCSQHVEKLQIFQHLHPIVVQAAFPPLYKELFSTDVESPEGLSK
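Compounds are pin-transferred onto Drosophila Schneider cells expressing a copper-inducible Gal4–ROR gamma transactivation domain fusion. After 1 hr, copper sulfate is added to 700 uM final; luciferase is read 20 hr later.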
MCF10A rerep – inducers of DNA re-replication in MCF 10A breast cells. 350,000 tested, 2.9% active. Potency, µM (titrated, usually from 46.1 µM), usual class: activators. MCF 10A DNA re-replication, Hoechst nuclear intensity, 48 h. AID 624296; also: nearly all actives have a fitted effect of over 50% in size
SW480 rerep – inducers of DNA re-replication in SW480 colon cancer cells; SW480 DNA re-replication, Hoechst DNA content imaging, 48 h; Potency, µM (titrated, usually from 46.1 µM), hits mostly activators; 340,000 tested, 1.8% active; also: nearly all actives have a fitted effect of over 55% in size
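DNA re-replication was detected as more nuclei of elevated Hoechst intensity after 48 hr exposure to compound (23 nL pinned per well of 250 cells).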
Numbers stand for hits; i = inactive; ? = inconclusive; nt = no result given; [ ] = another dose, or the depositor's remark. This is a sample that favours compounds with a hit; in the whole collection about 10% have one here. Calls follow the shape of the dose curve; as a rule, active = well fitted curve in the direction sought with a large enough effect; inconclusive = small, poorly fitted or top-dose-only effect, or another doubt; inactive = no such curve, though single readings can be large; an effect the other way counts as inactive or inconclusive.

SMILES	KB-V1 MDR tox	KB-3-1 tox	VP16 counter	RORgamma inh	MCF10A rerep	SW480 rerep
COC(=O)[C@@]1(Cc2ccc(F)cc2)[C@H]2c3cc(C(=O)N4CCCC4)n(CCc4ccc(OC)c(Br)c4)c3C[C@H]2CN1C(=O)c1ccccc1	?	25.9µM	i	i	nt	nt
CN(C)C(=O)CSc1ccc(S(=O)(=O)N2CCCC2)cn1	i	i	nt	nt	i	i
CCCCCCCCNc1ccc(/C=C/c2ccnc3ccccc23)cc1	i	i	nt	nt	nt	nt
Cc1ccc(NCC(=O)N/N=C/c2ccc(-c3cccc(C(F)(F)F)c3)o2)cc1	i	i	?	?	i	?
N#Cc1c2c(c(-c3ccccc3Cl)[nH]c1=S)CCCC2	i	?	16µM	16µM	i	i
NC(=O)c1ccc(NC(=O)c2ccc(COc3ccccc3Br)cc2)cc1	i	i	nt	nt	i	i
COc1ccc(/C=N\NC(=O)c2ccc(F)cc2)cc1COc1ccccc1C(N)=O	i	i	i	i	?	i
C=CCC(Nc1ccccc1)C12C=CC(O1)C(C(=O)OC)=C2C(=O)OC (centres undefined)	?	18µM	6.3µM	5.6µM	13µM	?
CC1(C)Cc2c(sc3ncnc(NNC(=S)NCc4ccccc4)c23)CO1	?	5.2µM	3.2µM	2.2µM	3.3µM	3.7µM
CCCOc1ccc(-c2c(C(=O)N/N=C/c3ccccc3)nnn2-c2nonc2N)cc1	i	i	i	i	i	i[9.22 µM]
CCN(CC)C(=S)NC(=O)c1ccc(OC)c(Br)c1	i	i	0.501µM	0.355µM	i	i
CCn1c2ccccc2c2cc(NC(=O)CC(C)=O)ccc21	i	i	i	i	?	i
CC1(C(=O)O)CCC2(C)CCC3(C)C(=CC(=O)C4C5(C)CCC(O)C(C)(C)C5CCC43C)C2C1 (centres undefined)	nt	nt	i	i	26.6µM	i
O=C1C2CCCCC2C(=O)N1c1ccc(NC2CCCCC2)c([N+](=O)[O-])c1 (centres undefined)	i	i	i	i	i	i
COc1ccc(NC(=S)N/C(=N/S(=O)(=O)c2ccc(C)cc2)c2ccccc2)cc1	i	i	i	i	i	i
Cc1cc(C)c(S(=O)(=O)Nc2ccccc2)c(C)c1	18µM	i	nt	nt	i	i
CC1C=CCCOC1c1ccccc1 (centres undefined)	nt	nt	i[10 µM]	i[10 µM]	nt	nt
Cc1ccc(C(=O)OC(C)C(=O)NC2CCCCC2C)s1 (centres undefined)	21µM	i	nt	nt	i	i
CC12C=CC(=O)C=C1[C@@H](F)CC1C2C(O)CC2(C)C1CC[C@]2(O)C(=O)CO (some centres undefined)	nt	nt	i	i	i	i
Cc1nnc(NC(=O)CSc2cn(Cc3ccccc3)c3ccccc23)s1	i	i	i	11.2µM	i	i
Cc1ccc(CNC(=O)COc2ccc(C(=O)c3ccc(F)cc3)cc2)cc1	?	?	i	i	16.4µM	?
COc1ccc(C(OCCN2CCC[C@@H](C(=O)O)C2)(c2ccc(OC)cc2)c2ccc(OC)cc2)cc1	nt	nt	i	i	nt	nt
Cc1ccc(C(=O)NNC(=O)CNc2cccc(Cl)c2)cc1	i	i	i	i	i	i
COc1ccc(C(=O)/C=C/c2ccc(C)cc2)c(OC(=O)c2ccc([N+](=O)[O-])cc2)c1	i	?	i[0.365 µM]	i	?	i[9.22 µM]
COc1cccc(CC(=O)Nc2ccc3nc(C)sc3c2)c1	?	i	i	i	i	9.2µM
SMILES	KB-V1 MDR tox	KB-3-1 tox	VP16 counter	RORgamma inh	MCF10A rerep	SW480 rerep
Cc1cc(C(=O)CSc2nc(N)cc(=O)[nH]2)ccc1F	i	i	i	i	13µM	i
COc1ccc(C2Nc3ccccc3C(=O)N2c2ccccc2F)cc1COc1ccc(NC(C)=O)cc1 (centres undefined)	i	i	nt	nt	nt	nt
Cc1ccc(-c2cc(C(=O)N3CC(C)CC(C)C3)c3ccccc3n2)o1 (centres undefined)	i	i	i	i	?	i
CC(=O)c1cc2c(cc1NS(=O)(=O)c1ccc(C)cc1)OCCO2	16.4µM	i	i	i	14.6µM	?
CC1=C(C(=O)N2CCCCCC2)CC(CC(=O)NCCN2CCOCC2)C(=O)N1CCC1=CCCCC1 (centres undefined)	i	nt	nt	nt	nt	nt
Cc1cccn2c(=O)cc(COc3ccc(NC(=O)c4cccc(F)c4)cc3)nc12	?	i	nt	nt	nt	nt
COc1ccc2c(C)c(CC(=O)N3CCN(C(=O)C4COc5ccccc5O4)CC3)c(=O)oc2c1C (centres undefined)	i	i	i	i	?	16µM
O=[N+]([O-])c1c(Nc2cccc(O)c2)cc(Cl)c2nonc12	?	18.4µM	?	i[1.91 µM]	?	?
CC(C)CNC(=O)c1cccc(NC(=O)CSc2ccccc2)c1	i	?	i	i	i	i
O=C1Nc2ccc3c(c2C1=Cc1cc2c(cc1Br)OCO2)OCO3	?	5.17µM	nt	nt	5.17µM	18.4µM
CCOC(=O)c1sc(-c2ccc(Cl)cc2Cl)nc1O	i	i	i	i	?	21µM
COCC(=O)N1CCC(Oc2ccc(C(=O)N(C)CCCC3CCCC3)cc2)CC1	i	i	i	i	i	i
O=C(O)c1ccccc1/C=N/NC(=S)NC1CCCCC1	i	i	i	i	?	i
C(=C\c1nc2ccccc2o1)/c1ccc2c(c1)OCO2	i	i	nt	nt	nt	nt
COC(=O)[C@@H](O)CC[C@@H](C)Cc1c(OC)c(OC)c(C)c(OC)c1OC	nt	nt	i	i	nt	nt
Cc1csc(NCC(=O)c2c(C)[nH]c3ccccc23)n1	i	i	nt	nt	nt	nt
CC1CCCCN1C(=O)CCC(=O)Nc1nnc(C(F)(F)F)s1 (centres undefined)	i	i	i	i	23.1µM	?
N=c1c(C(=O)NCC2CCCO2)cc2c(=O)n3ccccc3nc2n1C1CCCC1 (centres undefined)	i	i	i	i	5.2µM	?
COc1cc(CNCCc2ccccc2)cc(Cl)c1OCc1ccccc1	18µM	?	?	?	23µM	?
O=C(NC(=S)N1CCOCC1)c1cn(-c2ccccc2)nc1-c1ccc(F)cc1	21µM	i	nt	nt	i	i
CCCCOCCCNC(=O)C[C@@H]1C[C@@]2(C(=O)OC)CC(C)(C)CC=C2N(Cc2ccccc2)C1=O	?	i	nt	nt	nt	nt
Cc1ccc(/C=C/C(=O)N2CCc3ccccc3C2)cc1	i	i	?	17.8µM	i	i
COCCNC(=S)N/N=C/c1ccccc1C(=O)O	i	i	i	i	i	i
N/C(Cc1ccc(Cl)cc1Cl)=N\OC(=O)c1ccccc1	i	i	i	12.6µM	i	i
CC(C)C(=O)Nc1nc2c(ncn2[C@H]2CC(O)[C@@H](CO)O2)c(=O)[nH]1 (some centres undefined)	i	?	nt	nt	nt	nt
CN(C)/C=N/C(=S)Nc1ccc(F)cc1	i	i	?	11µM	i	i
CC(C)(C)NC(=O)CON=C1c2ccccc2-c2ccccc21	16.4µM	i	i	i	?	i
CCOC(=O)c1cc2c(C)n(-c3ccc(OCC)cc3)c(C)c2ccc1=O	2.6µM	?	i	?	i	i
N=c1ccn2c(n1)OCC1C2O[C@@H](O)[C@H]1O (some centres undefined)	nt	nt	i	i	nt	nt
Cc1ccc(C)c(NC(=S)c2ccccn2)c1	i	i	1.26µM	0.316µM	?	?
